From PubChem BioAssay AID2283162 (EPA ToxCast)
Inconclusive results are not listed. Activity calls are given as the source filed them. The calls were made as follows: active = hit-call score of the fitted dose curve at least 0.9, where 1 is the maximum; inconclusive = response in the unintended direction; inactive = score below 0.9.

biological target: human Insulin-like Growth Factor 1 Receptor (IGF1R), IGF1R (gene 3480) (UniProt P08069); test: NVS_ENZ_hIGF1R: NovaScreen (NVS) Enzymatic Assay for human Insulin-like Growth Factor 1 Receptor (IGF1R)
Sequence (P08069 whole entry, looked up): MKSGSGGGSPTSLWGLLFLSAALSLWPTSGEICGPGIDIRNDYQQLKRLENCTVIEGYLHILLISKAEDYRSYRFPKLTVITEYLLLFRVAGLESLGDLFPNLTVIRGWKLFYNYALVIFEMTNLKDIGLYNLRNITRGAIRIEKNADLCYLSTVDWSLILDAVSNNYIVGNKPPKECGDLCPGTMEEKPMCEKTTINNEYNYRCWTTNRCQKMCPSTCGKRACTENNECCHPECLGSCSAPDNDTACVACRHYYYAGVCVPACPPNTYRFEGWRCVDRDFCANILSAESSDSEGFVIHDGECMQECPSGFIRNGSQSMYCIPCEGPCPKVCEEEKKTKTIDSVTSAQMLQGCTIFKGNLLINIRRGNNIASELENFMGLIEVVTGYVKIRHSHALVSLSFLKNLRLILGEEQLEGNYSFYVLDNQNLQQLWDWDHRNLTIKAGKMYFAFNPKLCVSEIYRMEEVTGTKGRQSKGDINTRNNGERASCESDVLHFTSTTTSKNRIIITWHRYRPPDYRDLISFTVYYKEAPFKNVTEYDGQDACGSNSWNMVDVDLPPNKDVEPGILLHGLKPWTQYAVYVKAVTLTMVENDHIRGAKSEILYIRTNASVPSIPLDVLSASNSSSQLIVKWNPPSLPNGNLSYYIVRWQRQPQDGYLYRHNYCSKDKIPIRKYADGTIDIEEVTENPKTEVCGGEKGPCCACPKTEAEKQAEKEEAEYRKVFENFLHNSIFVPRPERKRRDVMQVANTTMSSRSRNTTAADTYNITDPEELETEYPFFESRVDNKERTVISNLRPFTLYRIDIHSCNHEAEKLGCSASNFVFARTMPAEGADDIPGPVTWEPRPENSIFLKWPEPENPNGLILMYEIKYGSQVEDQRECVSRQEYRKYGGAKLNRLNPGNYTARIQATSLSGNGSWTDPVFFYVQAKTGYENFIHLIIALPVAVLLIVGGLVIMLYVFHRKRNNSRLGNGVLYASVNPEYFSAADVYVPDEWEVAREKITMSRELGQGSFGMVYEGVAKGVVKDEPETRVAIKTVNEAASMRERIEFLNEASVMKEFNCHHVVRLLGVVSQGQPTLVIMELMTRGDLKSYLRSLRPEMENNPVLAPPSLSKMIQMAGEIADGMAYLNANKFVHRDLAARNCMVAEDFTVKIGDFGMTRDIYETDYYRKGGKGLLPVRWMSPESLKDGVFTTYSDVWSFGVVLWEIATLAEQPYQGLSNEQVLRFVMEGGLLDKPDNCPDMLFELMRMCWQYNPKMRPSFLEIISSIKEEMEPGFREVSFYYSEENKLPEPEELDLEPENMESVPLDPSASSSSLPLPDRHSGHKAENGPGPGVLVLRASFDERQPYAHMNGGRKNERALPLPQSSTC
Method: NVS_ENZ_hIGF1R is a biochemical, single-readout assay that uses extracted gene-proteins in a cell-free assay. Measurements were taken 1 hour after chemical dosing in a 384-well plate.NVS_ENZ_hIGF1R is one of one assay component(s) measured or calculated from the NVS_ENZ_hIGF1R assay. It is designed to make measurements of enzyme activity, a form of enzyme reporter, as detected with fluorescence intensity signals by Fluorescence and electrophoretic mobility shift technology.Data from the assay component NVS_ENZ_hIGF1R was analyzed into 1 assay endpoint. This assay endpoint, NVS_ENZ_hIGF1R, was analyzed in the positive analysis fitting direction relative to DMSO as the negative control and baseline of activity. Using a type of enzyme reporter, loss-of-signal activity can be used to understand changes in the enzymatic activity as they relate to the gene IGF1R. Furthermore, this assay endpoint can be referred to as a primary readout, because this assay has produced multiple assay endpoints where this one serves a enzymatic activity function. To generalize the intended target to other relatable targets, this assay endpoint is annotated to the kinase intended target family, where the subfamily is receptor tyrosine kinase.
Binding assays used specific radioligands (tritiated, iodinated) with non-radioactive competitive displacement ligands in agonist or antagonist protocols (as indicated) and various reference compounds and inhibitors to titrate specific binding to receptors and transporters. Most enzyme assays (CYPs, kinases, phosphatases, proteases, HDACs) used recombinant protein and specific substrates (fluorescence mostly, some colorimetric and radioactive) and inhibitors, followed by a biochemical separation of substrate and product. All assays for the biochemical HTS were initially run in duplicate at a single concentration (10 uM for CYP450 assays and 25 uM for all others). Assay-chemical combinations meeting a pre-defined threshold (e.g., 30% inhibition and other criteria defined below) were then run in singleton concentration-response format with maximum concentration of 20 uM for CYPs and 50 uM for all others. Each assay was run with positive and negative controls, and concurrent controls on every plate. The follow-up (secondary) screen tested active chemical-pairs in concentration series, as well as a few additional assays not tested in the primary screen, some selected negative inactives, and several cases re-run in the concentration series for confirmatory purposes.

SMILES | outcome | AC50
Clc1cccc(Cl)c1 | inactive | –
O=C(N[C@H]1CN2CCC1CC2)c1ccc2c(c1)OCCO2 | inactive | –
CN(C)[C@@H]1C(=O)C(C(N)=O)=C(O)[C@@]2(O)C(=O)C3=C(O)c4c(O)cccc4[C@@](C)(O)[C@H]3[C@H](O)[C@@H]12 | – | 39.4 µM (active)
CC(C)C(=O)OCC(C)(C)C(OC(=O)C(C)C)C(C)C (stereo unspecified) | inactive | –
CC(C)(C)c1cc(O)ccc1O | inactive | –
CCC1(c2ccccc2)C(=O)N=C(O)NC1=O (stereo unspecified) | inactive | –
